Reference: PubChem BioAssay AID2284364 (EPA ToxCast)
The source made the active and inactive calls. Rule for the calls: active = hit-call score of the fitted dose curve at least 0.9, where 1 is the maximum; inactive = score below 0.9.

Target: Peroxisome proliferator-activated receptor gamma (Homo sapiens) (UniProt P37231)
Experiment: ERF_US_NR_hPPARG: Eurofins (ERF) Nuclear Receptor (NR) Cell Based Protein-Protein Interaction LeadHunter Assay for human Peroxisome Proliferator-activated Receptor-gamma (PPARg) Agonism
Protocol: ERF_US_NR_hPPARG is a cell-based, single-readout assay that uses extracted gene-proteins in a cell-line assay. Measurements were taken 5 hours after chemical dosing in a 384-well plate. See PPARgamma Human NHR Cell Based Agonist Protein-Protein Interaction Assay, DiscoverX.ERF_US_NR_hPPARG is an assay component calculated from the ERF_US_NR_hPPARG assay. It is designed to measure […] using a type of binding reporter as detected by scintillation counting with radiometry technology.Data from the assay component ERF_US_NR_hPPARG was analyzed at the assay endpoint, ERF_US_NR_hPPARG, in the positive analysis fitting direction relative to DMSO as the negative control and baseline of activity. Using a type of binding reporter, gain-of-signal activity can be used to understand changes in binding as they relate to gene PPARG. To generalize the intended target to other relatable targets, this assay endpoint is annotated to the nuclear receptor intended target family, where the subfamily is non-steroidal.
Cells were seeded in a total volume of 20 uL into white walled, 384-well microplates and incubated at 37C overnight prior to testing.Briefly, intermediate dilution of sample stocks was performed to generate 5X sample in assay buffer. 5 uL of 5X sample was added to cells and incubated at 37C for 300 minutes. […] The results are expressed as a percent efficacy of the control ligand.

Peroxisome proliferator-activated receptor gamma (Homo sapiens), sequence (P37231 whole entry, looked up): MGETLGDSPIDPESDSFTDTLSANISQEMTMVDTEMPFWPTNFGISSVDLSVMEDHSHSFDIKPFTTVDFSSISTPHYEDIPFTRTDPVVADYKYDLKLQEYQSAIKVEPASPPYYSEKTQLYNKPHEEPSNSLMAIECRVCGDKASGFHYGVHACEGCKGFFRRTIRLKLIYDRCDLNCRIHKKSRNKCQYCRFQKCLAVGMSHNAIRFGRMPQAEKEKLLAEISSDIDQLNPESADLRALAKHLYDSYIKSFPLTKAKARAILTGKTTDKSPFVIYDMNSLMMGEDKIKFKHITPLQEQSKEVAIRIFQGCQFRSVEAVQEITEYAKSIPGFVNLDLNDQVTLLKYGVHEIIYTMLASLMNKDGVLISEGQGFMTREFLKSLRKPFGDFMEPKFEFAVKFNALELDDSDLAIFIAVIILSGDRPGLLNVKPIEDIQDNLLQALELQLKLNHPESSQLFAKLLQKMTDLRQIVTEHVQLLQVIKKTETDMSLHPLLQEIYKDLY

Which outcome does the source give for O=S(=O)(O)C(F)(F)C(F)(F)C(F)(F)C(F)(F)C(F)(F)C(F)(F)C(F)(F)C(F)(F)F here?
The outcome was “inactive”.
